Unmarked numbers belong to inactive results. Active and inactive are the calls of the source.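 How the source made its calls: active means z-score of at least 1.8 in each of two replicates, scored against plate mean and spread of sample wells; inactive means the rest.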
test: viability rescue of complex I mutant cybrids, primary screen, cell-based, galactose medium, ATP luminescence (AID 1645843); settings: complex I mutant cybrid cells, 72 h, stronger effect = higher value;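 further: positive z means more ATP and so rescue of galactose-driven cybrid death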

In order of falling z-score:
1. Cc1nn(C)c(C)c1-c1ccnc(NCC(C)Oc2cccnc2)n1 (stereo not given)  1.26
2. Cc1cccc(C2CCCN(C(=O)c3cc(C(C)C)no3)C2)c1 (stereo not given)  1.05
3. Cn1cc(-c2cc(C(=O)N3CCc4ccccc4C3)c3cc(F)ccc3n2)cn1  1
4. Cc1cn(CC(=O)Nc2cnn(C)n2)nc1-c1cccs1  0.735
5. CC1Cc2cc(C(=O)N3CCC(n4cc(CCO)nn4)CC3)ccc2O1 (stereo not given)  0.36
6. COc1ccc(F)cc1-c1cnn(CC(=O)Nc2cc(C)nn2C)c1  0.085
7. O=c1c2sccc2ncn1Cc1nc2ccccc2[nH]1  0.03
8. CCn1ncc(NC(=O)Cn2cc(C)c(-c3ccc(Cl)s3)n2)n1  -0.01
9. COc1ccccc1-c1noc(C(C)n2cccn2)n1 (stereo not given)  -0.115
10. CCN1CC(Cn2cnc3c(C)c(C)ccc3c2=O)CC1=O (stereo not given)  -0.145
11. O=C(C1CCCCCC1)N1CCC(n2cc(-c3ccsc3)nn2)CC1  -0.215
12. CC(C)C1C(=O)N(C)CCN1C(=O)Nc1nc(-c2ccccc2)ns1 (stereo not given)  -0.345
13. COc1cccc2ccc(-c3ccccc3)nc12  -0.375
14. Cc1nn(C)c(C)c1-c1ccnc(NCCc2nc(-c3ccccn3)no2)n1  -0.395
15. C=C1C2(C(=O)N3CCC(CCN4CCCC4=O)CC3)CCC(C2)C1(C)C (stereo not given)  -0.41
16. Cc1cc(CN2CCOC(CN)C2)ccc1OC1(C(=O)O)CCSCC1 (stereo not given)  -0.415
17. COC(=O)c1ccccc1C(=O)N1CCNC(=O)C1Cc1ccccc1 (stereo not given)  -0.485
18. COC(=O)c1ccc(C(=O)N2CCNC(=O)C2Cc2ccccc2)cc1 (stereo not given)  -0.49
19. CC(=O)NCCC1CCN(C(=O)C(C)Oc2cc(C)c(Cl)c(C)c2)CC1 (stereo not given)  -0.5
20. Cc1cc(CN(C)Cc2ccc(-c3nc(C)c(C)c(=O)[nH]3)cc2)ccn1  -0.52
21. COc1cc(C)ccc1C(=O)N1CCC(Cn2cc(C3CC3)nn2)CC1  -0.52
22. CC(C)Oc1cccc(C(=O)N2CCC(n3cc(C(C)(C)O)nn3)CC2)c1  -0.52
23. CCOC(=O)c1ccc(N2CCN(CC(C)C)C(=O)C2C)nc1 (stereo not given)  -0.53
24. O=C1NCCN(C(=O)c2ccccc2)C1Cc1ccccc1 (stereo not given)  -0.54
25. O=C(C1CCCCCC1)N1CCC(n2cc(-c3ccccn3)nn2)CC1  -0.545
26. CN(C)C(=O)c1cccnc1-c1ccc2ncccc2c1  -0.545
27. CCn1nc(C(C)C)cc1C(=O)N1CCC(n2cc(CC(C)C)nn2)CC1  -0.55
28. O=C(CC1CCCCCC1)N1CCC(Cn2cc(C3CC3)nn2)CC1  -0.55
29. Cc1c(C(F)(F)F)nc(-c2ccc(CN(C)C)cc2)[nH]c1=O  -0.555
30. CC(C)CN1CCN(c2ccc(C(F)(F)F)cn2)C(C)C1=O (stereo not given)  -0.56
31. CCc1ncc(-c2cc(C(=O)N3CCC(C)(C)C3)c3ccc(F)cc3n2)cn1  -0.56
32. CCCCC(CO)NC(C)CCc1ccc(O)cc1 (stereo not given)  -0.565
33. CC(=O)c1c(C)nn(CC(=O)Nc2ccc(N3CCOCC3)cc2)c1C  -0.6
34. CCCC(NC(=O)c1cc(C)oc1C)c1ccccc1 (stereo not given)  -0.63
35. CC[C@H](C)[C@H](N)C(=O)N1CCC(Cn2cc(C3CCCCC3)nn2)CC1  -0.81
36. Cc1cc(N2CCCC(Cn3cc(CN)nn3)C2)nc(-c2ccccc2O)n1 (stereo not given)  -0.9
37. Cc1nn(C)c(C)c1-c1ccnc(NCc2cnc3ccccn23)n1  -0.925
38. O=C(c1ccc(-n2ccnc2)cc1)N1CCc2[nH]nc(-c3ccccc3)c2C1  -1
39. CNCCCNC1CCN(c2ccc(-c3cccc(F)c3)cc2)CC1  -1.3

For `CCCCn1cc(-c2cc(C(=O)N3CCCC3)c3cccc(C)c3n2)cn1`, the z-score was 2.59 (active).

From PubChem BioAssay
